Data from the supplement of paper PMC9694430.
Where a name gives a salt, the structure may show the parent alone.

Each compound was assayed on LOC_OS01G57100-cb003 (assay: thermal shift delta Tm vs DMSO control; higher = stronger stabilization (binding)). Settings: 12.5 µM; protein concentration 2 µM.
In short: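 The melting temperature shift given here is a triplicate mean, measured against protein that received only DMSO. Melting temperatures came from Boltzmann fits of differential scanning fluorimetry data on E. coli-expressed, purified rice kinase domain constructs. Each 19.5 μl well contained 2 μM kinase, 100 mM potassium phosphate pH 7.5, 150 mM NaCl, 10% glycerol, 5 × SYPRO Orange and compound in DMSO. Plates were scanned from 25°C to 95°C at 0.05°C/s.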

SMILES	thermal shift delta Tm [°C]
CCNC(=O)Nc1ccc(-c2nc(N3CCOC[C@@H]3C)c3c(n2)C(C)(C)S(=O)(=O)C3)cc1	2.26
CN1CCN(c2ccc(OC(F)(F)F)c(Nc3ncc4c(n3)-c3c(c(C(N)=O)nn3CCO)CC4)c2)CC1	1.21
C[C@@H](Oc1cc(-n2cnc3ccc(CN4CCN(C)CC4)cc32)sc1C(N)=O)c1ccccc1C(F)(F)F	0.34
COc1cc(OC)cc(-c2cc3cnc(N)nc3nc2NC(=O)NC(C)(C)C)c1	1.18
COC(=O)c1ccc2c(c1)NC(=O)/C2=C(\Nc1ccc(N(C)C(=O)CN2CCN(C)CC2)cc1)c1ccccc1 [Nintedanib (BIBF 1120)]	0.08
Cc1[nH]c(/C=C2\C(=O)Nc3ccccc32)c(C)c1CCC(=O)O [Orantinib (TSU-68, SU6668)]	2.5
NC1(c2ccc(-c3nc4ccn5c(=O)[nH]nc5c4cc3-c3ccccc3)cc2)CCC1	-0.32
N#Cc1ccc2[nH]c(O)c(-c3ccc(CN4CCOCC4)cn3)c2c1	-0.18
C=C[C@@](C)(/C=C/c1ccc(O)cc1)CCC=C(C)C [Bakuchiol]	-0.4
Cn1cnc2c(F)c(Nc3ccc(Br)cc3F)c(C(=O)NOCCO)cc21	0.75
CC(C)(C)c1nc(-c2ccc(NC(=O)Nc3cccc(C(F)(F)F)c3)c3ccccc23)c2c(N)nccn12 [kira6]	0.63
CC1=C(C(=O)Nc2cc3cn[nH]c3cc2F)C(c2ccc(C(F)(F)F)cc2)CC(=O)N1 (configuration not stated)	1.21
Cc1cn(-c2cc(NC(=O)c3ccc(C)c(Nc4nccc(-c5cnccn5)n4)c3)cc(C(F)(F)F)c2)cn1 [Radotinib]	1.49
COc1ncc(-c2ccc3nccc(-c4ccnnc4)c3c2)cc1NS(=O)(=O)c1ccc(F)cc1F	2.01
CNC(=O)c1cc(COc2nnc(Nc3ccc(Cl)cc3)c3ccoc23)ccn1 [Telatinib]	1.9
COc1cc2nccc(Oc3ccc(NC(=O)C4(C(=O)Nc5ccc(F)cc5)CC4)cc3)c2cc1OC [Cabozantinib malate (XL184)]	1.34
C1=N/C2=N/c3ccc(OCCN4CCCC4)c(c3)COC/C=C/COCc3cccc(c3)C(=C1)N2 [Pacritinib (SB1518)]	1.85
N#Cc1cnc(Nc2cc(NC[C@H]3CNCCO3)c(C(F)(F)F)cn2)cn1	0.46
COc1cc(N2CCN(C)CC2)ccc1Nc1nccc(-c2cn(C)c3cnccc23)n1	1.48

SMILES	thermal shift delta Tm [°C]
CC(C)(C)NS(=O)(=O)c1cncc(-c2cc(F)c3nc(N)nn3c2)c1	1.55
CCNC(=O)C#Cc1ccc2c(C(=Nc3ccc(CN(C)C)cc3)c3ccccc3)c(O)[nH]c2c1	-0.26
O=C1NC(=O)[C@@H](c2cn3c4c(cccc24)CCC3)[C@@H]1c1c[nH]c2ccccc12 [Tivantinib (ARQ 197)]	1.7
O=S(=O)(c1cccc2c(I)cccc12)N1CCCNCC1	0.91
CCN1CCN(Cc2ccc(C(=O)Nc3ccc(C)c(Oc4ccc5c(c4)CC(=O)N5)c3)cc2C(F)(F)F)CC1	2.21
C[C@@H](Nc1cc(F)cc(F)c1)c1cc(C(=O)N(C)C)cc2c(=O)cc(N3CCOCC3)oc12	0.51
C[C@H](CN(C)C)Oc1nc(Nc2cc3cccc(Cl)c3cn2)cnc1C#N	0.95
CNC(=O)c1cc(Oc2ccc(NC(=O)Nc3ccc(Cl)c(C(F)(F)F)c3)cc2)ccn1 [Sorafenib]	3.62
COc1ccc(Cl)cc1NC(=O)Nc1cc(C)nc2ccccc12	1.28
O=C(c1cccc(Cl)c1F)N1CCN(Cc2cccc(Nc3nccs3)n2)CC1	1.37
CNC(=O)c1ccc(C)c(-n2c(C)cc(OCc3ccc(F)cc3F)c(Br)c2=O)c1	2.4
CCn1c(-c2nonc2N)nc2c(C#CC(C)(C)O)ncc(OC[C@H]3CCCNC3)c21	0.99
CCC[C@H](NC(=O)/C(C#N)=C/c1cccc(Br)n1)c1ccccc1 [Degrasyn (WP1130)]	5.82
OC1CCC(Nc2ncc3nc(Nc4c(F)cc(F)cc4F)n([C@H]4CCOC4)c3n2)CC1 (some centres not stated) [Tanzisertib(CC-930)]	1.12
CN(C)C/C=C/C(=O)Nc1cc2c(Nc3ccc(F)c(Cl)c3)ncnc2cc1O[C@H]1CCOC1 [Afatinib (BIBW2992) Dimaleate]	0.18
Cc1cc(O)c(-c2ccc([C@@H](C)CN)cc2)c2c1[nH]c(=O)c1sccc12 [OTS514 hydrochloride]	-0.04
Cc1ccc(F)c(NC(=O)Nc2ccc(-c3cccc4[nH]nc(N)c34)cc2)c1 [Linifanib (ABT-869)]	-0.27
COc1cc(N2CCC(N(C)C)CC2)ccc1Nc1ncc(Cl)c(Nc2ccccc2P(C)(C)=O)n1	4.55
